The campaign covered roughly 330,000 compounds. About 1,100 (0.33%) were called active. This is one part of a sample in which actives are shown more often than they occur.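 How the source made its calls: active means inhibition above about 40% at 20 µM (limit read from the data); inactive means the rest.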

Chain of Apelin receptor (Homo sapiens) (P35414 whole entry, looked up): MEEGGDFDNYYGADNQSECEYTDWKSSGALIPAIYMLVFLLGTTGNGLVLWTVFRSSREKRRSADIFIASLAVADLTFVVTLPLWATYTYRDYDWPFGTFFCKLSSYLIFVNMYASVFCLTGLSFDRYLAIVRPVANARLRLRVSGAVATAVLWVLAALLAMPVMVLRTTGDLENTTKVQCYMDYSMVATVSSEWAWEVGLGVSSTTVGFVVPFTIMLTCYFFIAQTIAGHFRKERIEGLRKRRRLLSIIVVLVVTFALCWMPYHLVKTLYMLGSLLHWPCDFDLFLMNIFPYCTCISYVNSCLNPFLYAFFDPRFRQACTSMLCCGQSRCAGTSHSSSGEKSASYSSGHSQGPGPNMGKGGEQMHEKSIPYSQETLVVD

The assay has as its target Apelin receptor (Homo sapiens) (UniProt P35414). Nature of the assay: antagonists of human apelin receptor APJ, primary screen, CHO-K1 cells, beta-arrestin complementation, luminescence (AID 2521).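 Further: cells challenged with 10 nM apelin-13 agonist together with compound; plate controls were apelin-13 plus DMSO wells for no effect and DMSO wells lacking apelin-13 for full effect.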 The note with it: at 20 µM, stronger effect = higher value.
Consider `CC(=O)C1=C(O)C(=O)N(c2ccc(S(N)(=O)=O)cc2)C1c1ccccc1F` (centres undefined), for which the inhibition is 59% (active). As to `O=C(c1ccc(Cl)s1)N(Cc1nnc(-c2ccccc2Cl)o1)C1CC1`, the inhibition was -57.5% (inactive). Consider `CC(=O)/C(=N\Nc1ccc(Cl)cc1Cl)Sc1cccc2cccnc12`, for which the inhibition was 50.3% (active).

With `O=S(N1CCCCCC1)C12CC3CC(CC(C3)C1)C2` (centres undefined), the inhibition is -12.7% (inactive). In the case of `CN1C=CC=C/C1=C1\SC(=S)N(Cc2ccccc2)C1=O` it was 3.59% (inactive).

Take `CN(C(=O)COC(=O)Cn1cnc2c1c(=O)n(C)c(=O)n2C)C1(C#N)CCCCC1`: the inhibition is -8.66% (inactive). Consider `O=C(NCCCc1ccccc1)C1CCC(=O)N(CCc2ccc(Cl)cc2)C1` (centres undefined), for which the inhibition is 4.1% (inactive). Take `CCNS(=O)(=O)c1ccc(NC(=O)c2cncc(Br)c2)cc1`: the inhibition was 3.77% (inactive). On to `C=CCn1c(N)c(C(=O)OCC(C)C)c2nc3ccccc3nc21`, for which the inhibition is 74.2% (active). Turning to `COc1ccc(CCNC(=S)NC(=O)/C=C/c2ccc(C)cc2)cc1OC`, the inhibition was -38% (inactive).

For the molecule `Cn1c(=O)c2c(-c3cccc(Br)c3)c(C#N)c(N)nc2n(C)c1=O`, the inhibition is -4.62% (inactive). Take `COc1ccc(C(=O)C[n+]2ccc(N)c(C)c2C)cc1`: the inhibition was 4.36% (inactive). On to `CC(C)(C)C(=O)OCc1nc(-c2ccc(O)c(O)c2)cs1`, for which the inhibition was -5.74% (inactive).

As to `C[C@H](NC(=O)c1nc[nH]c1C(=O)NCC(=O)OC(C)(C)C)C(=O)OCc1ccccc1`, the inhibition was -0.246% (inactive). Regarding `Cc1ccc(C)c2[nH]c(=O)c(CN(Cc3cccnc3)C(=S)NCc3ccco3)cc12`, the inhibition was 5.44% (inactive). Next, `C=C(C)C(=O)O[C@H]1C/C(C)=C\C(=O)/C=C(\C)[C@H](O)[C@@H]2OC(=O)C(=C)[C@@H]21`: 13.2% (inactive). Consider `COc1ccc(/C(C)=N\NC(=O)c2ccc(-c3ccccc3)cc2)c(F)c1`, for which the inhibition is 8.03% (inactive). Next, `Cn1cccc1C(=O)OCC(=O)c1ccc(Br)s1`: 6.14% (inactive). For `Cc1ccc(C(=O)N(CN2CCCC2=O)c2ccc(F)cc2)cc1`, the inhibition is -13.9% (inactive). Take `CC(=O)N1c2ccc(S(=O)(=O)N3CCC(C(=O)NCc4ccc(F)cc4)CC3)cc2CC1C` (centres undefined): the inhibition is 7.14% (inactive).

Consider `CN(CC(=O)NCc1cccnc1)S(=O)(=O)c1cc(Cl)ccc1Cl`, for which the inhibition is -3.77% (inactive). Next, `COC(=O)c1ccccc1NC(=O)C1CCN(C(=O)N2CCOc3ccccc32)CC1`: 4.33% (inactive); `O=C(Nc1c2c(nn1-c1cccc(Cl)c1)CS(=O)(=O)C2)c1cccs1`: -12.4% (inactive); `O=C1Nc2ccc([N+](=O)[O-])cc2C1=Nc1cccc(CO)c1`: 66% (active). Consider `COc1ccc(OC(C)C(=O)Nc2cccnc2)cc1` (centres undefined), for which the inhibition was 15.8% (inactive).

On to `Cc1cc(C=O)c(C)n1-c1ccc(NC2CCCCC2)c([N+](=O)[O-])c1`, for which the inhibition was 11.5% (inactive). On to `Cc1ccc(NC(=O)C2CC2c2ccccc2)cc1` (centres undefined), for which the inhibition was 0.756% (inactive). As for `O=C(c1cccc(-n2cccc2)c1)N1CCN(S(=O)(=O)c2ccc(F)cc2)CC1`, the inhibition is -9.43% (inactive). In the case of `COc1cccc(CNC(=O)C(=O)NCCC2CCCCN2S(=O)(=O)c2ccc(C)cc2)c1` (centres undefined) it was -56.9% (inactive). On to `CCO[C@H]1OC(C(=O)O)=C[C@@H](C2CCCCC2)[C@@H]1CCCO`, for which the inhibition was -6.59% (inactive). For the molecule `O=C(CN1C(=O)NC2(CCCC2)C1=O)Nc1ccc(F)c(F)c1F`, the inhibition was 8.35% (inactive). In the case of `CN(C)S(=O)(=O)c1cccc(NC(=S)N/N=C/C(=O)c2ccccc2)c1`, the inhibition is 41.5% (active).

Consider `Cc1cc(C(F)F)n2nc(C(=O)Nc3ccc(S(=O)(=O)NC45CC6CC(CC(C6)C4)C5)cc3)nc2n1`, for which the inhibition is 10.3% (inactive).

For `COc1cccc(NC(C)=[N+](C)CCNS(=O)(=O)c2ccc(Cl)cc2)c1`, the inhibition was 13.5% (inactive). On to `Brc1cc(Br)c(Oc2cc(Br)c(Br)cc2Br)cc1Br`, for which the inhibition was 11.9% (inactive). As to `CCNC(=S)N(CCN(CC)CC)Cc1cc2cc3c(cc2[nH]c1=O)OCO3`, the inhibition is 12.3% (inactive).

As to `O=S(=O)(c1ccc(NC(=S)NN=C(C2CC2)C2CC2)cc1)N1CCOCC1`, the inhibition is -24.4% (inactive). Next, `COc1cccc(NC(=O)C/C(C)=N/NC(=O)C2CCCCC2)c1`: -8.71% (inactive); `COC(=O)Cc1ccc(OC(=O)C2CCN(S(=O)(=O)c3ccc(OC)c(OC)c3)CC2)cc1`: 11.3% (inactive).

For the molecule `CC(C)(C)c1ccc(NC(=O)COC(=O)CCc2nc3ccccc3c(=O)[nH]2)cc1`, the inhibition is 9.52% (inactive). For `COc1cc(Nc2nc3ccc(Cl)cc3n3cnnc23)cc(OC)c1OC`, the inhibition was -3.66% (inactive). Turning to `O=[N+]([O-])c1ccccc1S(=O)(=O)Nc1cccc2cccnc12`, the inhibition is 53.5% (active). Take `Cc1nc2cc(NCc3cccs3)ccc2n1C`: the inhibition was 1.26% (inactive). Next, `Cc1nc2nc(CSc3nc4ccccc4s3)cc(=O)n2[nH]1`: -6.29% (inactive); `CC1CC2=C(CC1/C=N/NC(N)=S)C(C)(C)CCC2` (centres undefined): 49.2% (active); `Cc1cc(C(=O)CC#N)c(C)n1-c1c(C)n(C)n(-c2ccccc2)c1=O`: 9.25% (inactive). Consider `S=C(NNC(=S)NC1CC2C=CC1C2)NC1CC2C=CC1C2` (centres undefined), for which the inhibition was 9.22% (inactive). Next, `COc1ccc(/C=N/N=C2/C(=O)Nc3ccccc32)cc1O`: -11.9% (inactive); `Cc1ccc(N2CCN(S(=O)(=O)c3ccc(F)cc3)CC2)c(C)c1`: 17.5% (inactive); `O=[N+]([O-])C(=c1ccc2c(c1)N1C3=C(CCCC3)CC3CCCCC31N=2)[N+](=O)[O-]` (centres undefined): -3.42% (inactive). In the case of `COc1ccc(CS(=O)/C(Cl)=C(/Cl)C(=O)Nc2ccc(OC)nc2)cc1` (centres undefined), the inhibition is 67.6% (active). As for `COc1ccc(C(=O)NCC(=O)N/N=C/c2cccnc2)cc1`, the inhibition was 4.23% (inactive).

Take `CC(=O)Nc1ccc(NC(=O)c2sc3nc4c(c(-c5ccc(C)cc5)c3c2N)CCC4)cc1`: the inhibition was 41.5% (active). `Cc1ccc(N=Cc2c(O)n(-c3nccs3)c(=O)c3ccccc23)c(C)c1`: the inhibition was -0.923% (inactive).

Turning to `O=C(Nc1ccc([N+](=O)[O-])cc1)C1(c2ccccc2)CCOCC1`, the inhibition was 4.46% (inactive).

In the case of `O=C(CN1CCN(c2ccc(Cl)cc2)CC1)c1ccccc1`, the inhibition is -15.1% (inactive). Regarding `CCc1ccc2c(c1)C1(NN=C(c3ccccc3)S1)C(=O)N2` (centres undefined), the inhibition is 43.3% (active).

As to `NC(=O)NC(=O)C(OC(=O)CCNS(=O)(=O)c1ccccc1)c1ccccc1` (centres undefined), the inhibition is 12.8% (inactive). As for `Cc1c(C(=O)N2CCCc3ccccc32)oc2ccccc12`, the inhibition was 6.71% (inactive).
